Publication PMC5540273 (PLoS ONE, 2017)
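Further: KINOMEscan kinase panel screen.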

The compounds below were run on NEK9. Settings: concentration: 1 μM, replicates: in singlicate; n = 1.
For `CCNc1nccc(-c2c(-c3ccc(F)cc3)ncn2C2CCN(C)CC2)n1`, the “%Inh” value was 0%.
For `CS(=O)(=O)c1cccc(CNc2nc(Nc3ccc4c(c3)CCC(=O)N4)ncc2C(F)(F)F)c1`, the “%Inh” value was 0%.
In the case of `Cc1ccc(NC(=O)c2ccnc(N3CCCCC3)c2)cc1-c1ccc(C(=O)NCC2CC2)cc1` [GW775610], the “%Inh” value is reported as 20%.
`CN(C)c1ncnc2nc[nH]c12` [SKF-31736] was tested, and the “%Inh” value was 0%.
In the case of `Cc1ccc(Nc2ccnc(Nc3ccc(C)c(F)c3)n2)cc1O.Cl` [GW582868], the “%Inh” value is reported as 0%.
For `Cc1ccc(O)cc1Nc1ccnc2ccc(C(C)(C)C)cc12` [GW856805], the “%Inh” value was 10%.
In the case of `Cn1cc(-c2ccc3c(c2)CCN3C(=O)Cc2cc(F)cc(C(F)(F)F)c2)c2c(N)ncnc21` [GSK2635225], the “%Inh” value is reported as 25%.
For `CN(c1ccc(F)c(NC(=O)c2cccc(OC(C)(C)C#N)c2Cl)c1)c1ccc2nc(NC(=O)C3CC3)sc2n1`, the “%Inh” value was 5%.
In the case of `CC(C)NCC(Cc1ccccc1)NC(=O)c1cc(Br)c(-c2ccnc3[nH]ccc23)s1.Cl.Cl` (stereo not shown) [GSK1383281], the “%Inh” value is reported as 0%.
`CCOc1nccc(-c2c(-c3ccc(F)cc3)ncn2C2CCNCC2)n1` [SB-249175] was tested, and the “%Inh” value was 7%.
With `CN(C)CCOc1ccc(-c2cc(-c3ccc(Cl)c(O)c3)c(-c3ccncc3)[nH]2)cc1.Cl.Cl` [SB-684387] the “%Inh” value was 17%.
With `O=C(O)C(F)(F)F.O=c1[nH]ccc2nc(N[C@@H]3CCNC3)nc(Nc3cc(Cl)cc(Cl)c3)c12` [GSK2188764] the “%Inh” value was 25%.
With `CNc1nccc(-c2ccc3c(N)n[nH]c3c2)n1` [GSK2206003] the “%Inh” value was 9%.
